We go through 16 compounds from PubChem BioAssay (EPA / NIEHS).

One assay has as its system TTR (gene 7276). Description: CCTE_GLTED_hTTR_0.125uM: CCTE's human Transthyretin (hTTR) Inhibition Assay, with 0.125uM TTR, Great Lakes Toxicology and Ecology Division (GLTED) Lab (AID 2284431).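 Note: hits lower the fluorescence signal relative to DMSO baseline.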 The method, then:
CCTE_GLTED_hTTR is a cell-free, single-readout assay designed to test the chemicals' ability to displace T4 from the human transthyretin (TTR) protein. TTR (at 0.125uM or 0.5uM) is incubated in presence of test chemical for 2 hours during which disrupting chemicals displace ANSA from the TTR protein. Results read fluorescence at 380 excitation and 475 emission.CCTE_GLTED_hTTR_0.125uM is the assay component measured from the CCTE_GLTED_hTTR assay. It is designed to make measurements of fluorescent polarization, using a form of binding reporter, as detected with Fluorescence signals by Fluorescence technology.Data from the assay component CCTE_GLTED_hTTR_0.125uM was analyzed at the assay endpoint CCTE_GLTED_hTTR_0.125uM in the positive analysis fitting direction relative to DMSO as the negative control and baseline of activity. Using a type of binding reporter, loss-of-signal activity can be used to understand a chemical's ability to displace T4 from transthyretin. To generalize the intended target to other relatable targets, this assay endpoint is annotated to the 'transporter' intended target family, where the subfamily is 'hormone carrier protein'.
Human transthyretin (TTR) assay, developed at Great Lakes Toxicology and Ecology Division (GLTED) within the EPA's Center for Computational Toxicology and Exposure (CCTE), is designed to test the chemicals' ability to displace T4 from the TTR protein. TTR (0.125uM) is incubated in presence of test chemical for 2 hours during which disrupting chemicals displace ANSA from the TTR protein. Results read fluorescence at 380 excitation and 475 emission.

Assay [1] can be described thus: CCTE_Deisenroth_DEVTOX-GLR_Endo_CellCount: Viability Assessment in CCTE's DevTox GLR-Endo Assay, Deisenroth Lab (AID 2284420). The gist of the method: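 Nuclei counted by fluorescence microscopy as a surrogate for cell number, expressed as percent change relative to 0.2% DMSO control. Human RUES2-GLR cells, 48 h differentiation, dosed twice; 1 nM - 200 uM series.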

Assay [2] deals with SRY-box transcription factor 17 (SOX17) Protein Expression, Deisenroth Lab, SOX17 (gene 64321). Description: CCTE_Deisenroth_DEVTOX-GLR_Pluri_SOX17: CCTE's DevTox GLR-Pluri Assay Evaluation of SRY-box transcription factor 17 (SOX17) Protein Expression, Deisenroth Lab (AID 2284427; active = hit-call score of the fitted dose curve at least 0.9, where 1 is the maximum). In outline:
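Readout: percent SOX17+ cells (SOX17+ count/cell count) by high-content imaging of an inducible fluorescent reporter, corrected for 0.2% DMSO solvent control. RUES2-GLR cells, 48 h differentiation, dosed twice at 24 h intervals, 1 nM - 200 uM.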

In assay [3] the test system is SRY-box transcription factor 2 (SOX2) Protein Expression, Deisenroth Lab, SOX2 (gene 6657). Description: CCTE_Deisenroth_DEVTOX-GLR_Pluri_SOX2: CCTE's DevTox GLR-Pluri Assay Evaluation of SRY-box transcription factor 2 (SOX2) Protein Expression, Deisenroth Lab (AID 2284428). In outline: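 RUES2-GLR (human pluripotent), 48 h post-dosing, 2 exposures q24h, 1 nM–200 uM 10-pt. Fixed, nuclear dye, high-content imaging 5 fields/well. Endpoint: % SOX2+ cells (SOX2+/total count) vs 0.2% DMSO; n≥4.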

Assay [4] has as its system Brachyury (BRA) Protein Expression, Deisenroth Lab, TBXT (gene 6862). Description: CCTE_Deisenroth_DEVTOX-GLR_Pluri_BRA: CCTE's DevTox GLR-Pluri Assay Evaluation of Brachyury (BRA) Protein Expression, Deisenroth Lab (AID 2284429; active = hit-call score of the fitted dose curve at least 0.9, where 1 is the maximum). The method, then: CCTE_Deisenroth_DEVTOX-GLR_Pluri assay is a cell-based, multiplex-readout assay that uses RUES2-GLR, a human pluripotent cell line, with measurements taken at 48 hours after chemical dosing in a 384-well microplateCCTE_Deisenroth_DEVTOX-GLR_Pluri_BRA is 1 of 4 assay components calculated from the CCTE_Deisenroth_DEVTOX-GLR_Pluri assay and it measures an the percentage of cells in an mesoderm state. Using a type of inducible fluorescent protein reporter, gain-of-signal activity can be used to understand changes in gene expression with fluorescent microscopy. The percentage of BRA+ cells are determined by calculating the number of BRA+ cells divided by the cell count. To generalize the intended target to other relatable targets, this assay component is annotated to the transcription factor intended target family, where the subfamily is T-box protein.Data from the assay component CCTE_Deisenroth_DEVTOX-GLR_Pluri_BRA was analyzed as 1 assay endpoint. The endpoint is the percent BRA+ cell population minus the 0.2% DMSO control in the CCTE_Deisenroth_DEVTOX-GLR_Pluri assay. Furthermore, this assay endpoint can be referred to as a secondary readout, because this assay has produced multiple assay endpoints where this one serves as a measure of mesoderm differentiation.
All assay protocols are aligned to the DevTox GLR-Endo assay workflow. […]

A short description of assay [5]: CCTE_Deisenroth_DEVTOX-GLR_Pluri_CellCount: Viability Assessment in CCTE's DevTox GLR-Pluri Assay Evaluation of Total Cell Counts, Deisenroth Lab (AID 2284430). In outline: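 RUES2-GLR human pluripotent cells, seeded 24 h, then differentiated 48 h with two chemical exposures 24 h apart; 10-point series 1 nM - 200 uM. Fixed, nuclear-stained, imaged (5 fields/well); nuclei count as % change vs 0.2% DMSO.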

A short description of assay [6]: CCTE_Padilla_ZF_Score.Any: CCTE's 144 Hour Post-fertilization zebrafish Assay Score for Any Mortality or Malformation, Padilla Lab (AID 2284416). The gist of the method:
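Wild-type zebrafish embryos with chorions, one per well in 10% Hanks' from 6–8 hpf, dosed in sealed plates at 26 C, 14:10 h light:dark; rinsed at 5 dpf; blinded scoring at 6 dpf for death or malformation, versus DMSO.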

Assay [7] concerns Brachyury (BRA) Protein Expression, TBXT (gene 6862). Description: CCTE_Deisenroth_DEVTOX-GLR_Endo_BRA: CCTE's DevTox GLR-Endo Assay Evaluation of Brachyury (BRA) Protein Expression, Deisenroth Lab (AID 2284417). The gist of the method: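 Endpoint is the fraction of BRA reporter-positive cells over total nuclei, corrected by subtracting the 0.2% DMSO value. Chemicals (1 nM - 200 uM, 10 points) were dosed twice during 48 h differentiation of RUES2-GLR cells, read by imaging.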

Results filed as inconclusive are left out. Activity calls are given as the source filed them. Rule for the calls, unless noted: active = hit-call score of the fitted dose curve at least 0.9, where 1 is the maximum; inactive = score below 0.9.

The AC50 is the concentration at which the activity in the assay is half-maximal. For `O=S(=O)(O)c1cc(S(=O)(=O)O)c2c(N=Nc3ccccc3)c(O)ccc2c1`, the AC50 in the assay with TTR (gene 7276) was 12 µM (active).

In the case of `CC(C)Cc1ccc(C(C)C(=O)O)cc1` (stereo not given), the compound was classed as inactive in assay [1], in assay [2], in assay [3], in assay [4] and in assay [5].

`C=C(F)C(=O)OC(C(F)(F)F)C(F)(F)F`: in assay [6], the compound was called inactive.

For the compound `CCCCCCCCOS(=O)(=O)O`, the AC50 with TTR (gene 7276) is 10.6 µM (active).

For the compound `O=C(O)c1ccccc1O`, the compound was called inactive in assay [7], in assay [1], in assay [2], in assay [3], in assay [4] and in assay [5].

For the compound `O=C(O)C(F)(F)OC(F)(F)C(F)(F)OC(F)(F)C(F)(F)C(F)(F)C(F)(F)F`, the compound was classed as inactive in assay [6].

On to `CCCCCCCCOC(=O)c1ccc(O)cc1`, for which the AC50 in the assay with TTR (gene 7276) was 2.77 µM (active).

With `CCCCCCCCCCCCOCCOS(=O)(=O)O`, the AC50 in the assay with TTR (gene 7276) is 6.09 µM (active).

Take `O=S(=O)(O)C(F)(F)C(F)(F)OC(F)(F)C(F)(F)F`: the call in assay [6] was inactive.

Take `CCCCCCCCCOS(=O)(=O)O`: in the assay with TTR (gene 7276), the AC50 was 8.43 µM (active).

`C=C(C)C(=O)OCCC(F)(F)C(F)(F)C(F)(F)C(F)(F)C(F)(F)C(F)(F)C(F)(F)C(F)(F)F`: in assay [6], the compound was called inactive.

As for `CCCCCCOc1ccc(O)cc1`, the AC50 in the assay on TTR (gene 7276) is 3.47 µM (active).

Regarding `C#C[C@]1(O)CC[C@H]2[C@@H]3CCc4cc(O)ccc4[C@H]3CC[C@@]21C`, the AC50 in the assay with TTR (gene 7276) was 2.73 µM (active).

`OCC(F)(OC(F)(F)C(F)(OC(F)(F)C(F)(F)C(F)(F)F)C(F)(F)F)C(F)(F)F` (stereo not given): in assay [6], the AC50 was 31.8 µM (active).

`O=c1cc(-c2ccc(O)cc2)oc2cc(O)cc(O)c12`: in the assay with TTR (gene 7276), the AC50 is 0.035 µM (active).

As to `O=C(O)C(F)(F)C(F)(F)C(F)(F)C(F)(F)C(F)(F)C(F)(F)C(F)(F)C(F)F`, the AC50 in assay [6] is 88.5 µM (active).
